Screening results deposited in PubChem BioAssay by National Center for Advancing Translational Sciences (NCATS).
Compounds with a hit are over-represented: about 7.3% of the library has one in this group of screens.
SMN2 splice enh: SMN2 splice variant enhancement; HEK293 SMN2-luciferase splicing reporter, luminescence, 30-36 h; Potency, µM (top dose mostly 46.1 µM), for the others: at the highest dose activity change, positive = activation, most hits filed as activators; 210,000 tested, 2.8% active; also: % of control where 0% means no effect; nearly all actives have a fitted effect of over 55% in size
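qHTS luciferase splicing reporter: luminescence rises when SMN2 exon 7 is included in transfected HEK293 cells. Compound exposure lasted 30-36 h at 37C, with 4.5 mM final sodium butyrate as control, followed by a ONE-Glo read.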
Rab9 promoter act: Rab9 promoter activation | Huh7 Rab9 promoter-luciferase reporter, luminescence, 24 h | Potency, µM (doses to about 9.22 µM), inactives show top-dose activation, negative = inhibition, hits mostly activators | 320,000 tested, 2.8% active | AID 485297; also: % of control where 0% means no effect; nearly all actives have a fitted effect of over 60% in size
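Huh7 cells stably carrying Rab9 promoter–luciferase reporter, plated 1500 cells/well, compound added after 2 h and incubated 24 h at 37 °C; luciferase luminescence then read after 10 min with detection reagent.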
NPC1 prom act: activates the NPC1 promoter; 320,000 tested, 2.4% active; Potency, µM (top dose mostly 9.22 µM), for inactives: at the highest dose activation, hits mostly activators; Huh7 NPC1 promoter luciferase reporter, 24 h; also: % of control where 0% means no effect; nearly all actives have a fitted effect of over 60% in size
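Cells: Huh7 expressing luciferase under the NPC1 promoter, 1500/well. Seeded 2 h, compound added, incubated 24 h at 37 °C. Luciferase reagent, 10 min ambient, then luminescence.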
ELG1 genotox: inducers of genotoxicity in HEK293T ELG1-luciferase cells; 330,000 tested, 1.3% active; HEK293T ELG1-luciferase reporter, luminescence, 16 h; Potency, µM (titrated, usually from 46 µM), without a hit: at the top dose activity change, positive = activation, most hits filed as activators; also: % of control where 0% means no effect; nearly all actives have a fitted effect of over 60% in size
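HEK293T cells expressing luciferase-tagged ELG1 were exposed to compound or DMSO vehicle for 16 hr at 37 °C and 5% CO2. Luciferase activity was then measured with ONE-Glo after 30 min at room temperature.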
FLuc counter: counter-screen for miR-21 project: firefly luciferase inhibitors or activators; purified FLuc, Km substrates, luminescence inhibition; Potency, µM (highest dose often 57.5 µM), for the others: at the highest dose activity change, negative = inhibition, actives largely listed as inhibitors; 360,000 tested, 6.9% active;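 also: plate controls were vehicle for no effect and reference inhibitor for full effect; nearly all actives have a fitted effect of over 55% in size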
Target sequence (P08659 whole entry, looked up): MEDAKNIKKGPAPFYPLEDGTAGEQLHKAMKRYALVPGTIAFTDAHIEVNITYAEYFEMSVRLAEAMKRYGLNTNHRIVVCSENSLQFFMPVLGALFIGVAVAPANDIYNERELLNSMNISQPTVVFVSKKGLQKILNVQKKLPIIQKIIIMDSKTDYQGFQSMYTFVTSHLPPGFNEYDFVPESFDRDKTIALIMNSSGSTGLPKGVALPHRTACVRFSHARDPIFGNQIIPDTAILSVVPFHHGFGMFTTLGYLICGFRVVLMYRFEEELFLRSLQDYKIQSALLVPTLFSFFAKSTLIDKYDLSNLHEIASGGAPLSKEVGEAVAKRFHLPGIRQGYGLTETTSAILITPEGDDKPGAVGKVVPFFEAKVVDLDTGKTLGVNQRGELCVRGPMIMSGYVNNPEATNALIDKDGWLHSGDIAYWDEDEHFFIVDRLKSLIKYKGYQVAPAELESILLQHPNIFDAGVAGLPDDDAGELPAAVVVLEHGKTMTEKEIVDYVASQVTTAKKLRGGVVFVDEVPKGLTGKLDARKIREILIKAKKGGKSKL
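Purified P. pyralis luciferase (10nM final) with 10uM D-luciferin and 10uM ATP (Km levels) in 50mM Tris acetate pH 7.5, 10mM Mg acetate, 0.01% Tween-20, 0.05% BSA; qHTS 6-point titration, ~60 µM downward; luminescence read.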
uPA surface inh: blocks generation of uPA at the cell surface | cell surface uPA generation assay, qHTS | Potency, µM (series often up to 38.3 µM), inactives show top-dose activity change, negative = inhibition, usual class: inhibitors | 330,000 tested, 0.31% active; active = well fitted inhibition curve with a large enough effect; inconclusive = small, poorly fitted or top-dose-only effect; inactive = no such curve, though single readings can be large or run the other way; tested in mouse RAW 264.7 cells; also: % is scaled to controls: 0 for no effect and ±100 for the full control effect; nearly all actives have a fitted effect of over 55% in size
An asterisk follows results filed as active; ? = inconclusive; . = not tested or not shown; [ ] = dose if it differs, or a comment. Unless noted, calls follow the shape of the dose curve; as a rule, active = well fitted curve in the direction sought with a large enough effect; inconclusive = small, poorly fitted or top-dose-only effect, or another doubt; inactive = no such curve, though single readings can be large; an effect the other way counts as inactive or inconclusive. Potency is read from the fitted curve at half-maximal effect.

SMILES | SMN2 splice enh | Rab9 promoter act | NPC1 prom act | ELG1 genotox | FLuc counter | uPA surface inh
CCC/C(C)=N/NC(=O)c1ccccc1O | 0% | -4% | -5% | -1% | ? | -4%
O=C(Nc1ccc(-c2nc3cccnc3s2)cc1)c1ccc(Br)o1 | 3.2µM* | 4µM* | 2.8µM* | 2.9µM* | ? | -19%
O=C(CSc1nnc(NC(=O)c2cccc(Br)c2)s1)NCC1CCCO1 (centres undefined) | . | . | ? | ? | 8.5µM* | 0%
COC(=O)c1ccc(NS(=O)(=O)c2ccc3c(c2)n(C)c(=O)c(=O)n3C)cc1 | -1% | . | . | . | -5% | .
CC(C)(C)C1CCc2c(sc(NC(=O)c3cccc(Cl)c3)c2C(N)=O)C1 (centres undefined) | -7% | . | . | . | ? | .
CSc1nc2sc3c(c2c(=O)n1C)CCC(C)C3 (centres undefined) | 1% | 19% | 2% | 9% | 13µM* | -11%
CCCN(CCC)CCNC(=O)C1CCCN(S(=O)(=O)c2cccc3nsnc23)C1 (centres undefined) | -20% | . | . | . | 1% | .
Cc1ccc(-n2nc(C(=O)NCc3ccc(F)cc3Cl)c3c4ccccc4n(C)c3c2=O)cc1 | -4% | . | . | . | -2% | .
Cc1cccc(NC(=O)/C=C/c2cccs2)n1 | 3.2µM* | 2.5µM* | 2.8µM* | ? | 4.8µM* | -8%
COc1ccc(O)c(/C=N/NC(=S)Nc2cccc(S(=O)(=O)N(C)C)c2)c1 | -59% | -24% | -12% | 11% | 11µM* | -11%
Cc1ccc(-c2cc(C(=O)Nc3ccc(S(=O)(=O)Nc4ncccn4)cc3)c3ccccc3n2)cc1 | 17% | -6% | -1% | 10% | 6.7µM* | 3%
O=C(c1ccncc1)N1CCC[C@@]2(CCN(c3cccc(-c4ccccc4)c3)C2)C1 | -44% | . | . | . | . | .
Cc1ccc(SCCC(=O)NNC(=O)c2ccccc2F)cc1 | . | . | . | 0% | . | 0%
Cc1ccccc1-c1nc2sc(C)c(C)c2c(=O)o1 | . | -1% | -2% | 3% | 7.6µM* | -7%
CCCCCNC(=O)c1ccc2c(=O)[nH]c3c(C(=O)NCC4CCCO4)sc(=S)n3c2c1 (centres undefined) | 20% | -2% | -1% | -12% | ? | 1%
Cc1noc(C)c1C(=O)N1CCC2(CCCN(c3ncccn3)C2)CC1 | -10% | . | . | . | . | .
Cc1nc2nc(-c3ccc(Cl)cc3Cl)nn2c(C)c1CCC(=O)Nc1ccc(F)cc1 | 2% | . | . | . | ? | .
COc1ccccc1CNC(=O)c1csc(Cc2ccc(Cl)cc2)n1 | 5% | 0% | -4% | -3% | 0% | -7%
O=C(Nc1ccccc1)c1ccc2ccccc2n1 | ? | ? | 20% | ? | 4.8µM* | ?
O=C(COC(=O)c1ccc([N+](=O)[O-])o1)Nc1ccc(F)cc1 | . | . | . | 0% | . | -6%
O=C(Nc1scc(-c2ccc(F)cc2)c1C(=O)O)c1ccco1 | ? | 24% | 26% | ? | 17µM* | -1%
CCOc1cc(/C=C2\SC(=S)N(Nc3ccccc3)C2=O)ccc1O | -9% | 5% | ? | ? | 6.7µM* | -10%
CCn1c(SC(C)C(=O)NCC2CCCO2)nc2scc(-c3ccccc3)c2c1=O (centres undefined) | . | 0% | -5% | -3% | 6% | 5%
CCCc1ccc2oc(C(=O)N(C)Cc3ccn[nH]3)c(C)c2c1 | . | ? | ? | 18µM* | 15µM* | -5%
Clc1cccc(Nc2ncnc3c2nc2n3CCCCC2)c1 | . | . | . | . | 6.7µM* | .
SMILES | SMN2 splice enh | Rab9 promoter act | NPC1 prom act | ELG1 genotox | FLuc counter | uPA surface inh
OCCNC(=S)Nc1ccc2c(c1)OCCO2 | . | 2% | -5% | 4% | -1% | 6%
Cc1ccc(C(=O)Cn2nc(C(=O)O)c3ccccc3c2=O)cc1C | . | 13% | 4% | 1% | 6.7µM* | -25%
COc1ccccc1NC(=O)COc1ccccc1C(=O)c1cnn(-c2ccccc2)c1 | ? | 17% | 18% | ? | 11µM* | 16%
Cc1c(C(=O)OCC2CCCCC2)[nH]c2c1C(=O)CC(c1ccc(F)cc1)C2 (centres undefined) | -2% | . | . | . | -4% | .
CC(=O)c1cccc(NC(=O)c2cccc(S(=O)(=O)N(C)C)c2)c1 | 15% | -8% | 3% | 3% | -26% | -5%
COC(=O)c1ccc(N=NNc2ccc(C(=O)OC)cc2)cc1 | ? | ? | ? | 18µM* | ? | 1%
C/C(=N/NC(=O)c1ccco1)c1ccc(NC(=O)c2ccc(F)cc2)cc1 | 16µM* | ? | 29% | 13% | ? | -3%
COc1ccc(CCNC(=O)COc2ccc3c(C)cc(=O)oc3c2)cc1 | . | . | . | -3% | . | 2%
O=C(COc1ccccc1Cl)Nc1cccc(S(=O)(=O)N2CCCC2)c1 | . | -2% | -7% | -1% | 19µM* | -7%
Cc1cc(C(=O)COC(=O)c2cccc(NS(C)(=O)=O)c2)c(C)n1CC1CCCO1 (centres undefined) | . | . | . | ? | . | -7%
CCOc1ccc(NC(=O)/C=C/c2ccccc2)c([N+](=O)[O-])c1 | ? | ? | 25% | 17% | ? | -7%
O=C(CSc1ccc(F)cc1)Nc1ccccc1Br | -20% | 15% | 14% | 11% | ? | 0%
Cc1cc(C)n(-c2ccc(C(=O)Nc3sccc3C(N)=O)cc2)n1 | 13µM* | ? | ? | ? | 6.7µM* | 3%
Cn1c2ccccc2c(=O)c2cc(C#Cc3cccc(N)c3)ccc21 | . | -1% | 0% | ? | 4.8µM* | ?
O=C(/C=C/c1ccccc1[N+](=O)[O-])Nc1ccccc1 | 14µM* | 0.71µM* | 2µM* | ? | 6µM* | -14%
O=C(Nc1nc(-c2ccccc2)cs1)C1c2ccccc2Oc2ccccc21 | 30% | 1% | 0% | -6% | 3% | 8%
Cc1ccc2nc(C3CCCN(C(=O)NCc4ccccc4)C3)[nH]c2c1 (centres undefined) | . | 5% | 1% | 14% | ? | .
COc1ccc2c(c1)C(=O)/C(=C/C=C/c1ccccc1)CC2 | 11µM* | ? | ? | 5% | 9.5µM* | 0%
Cc1cc(C(=O)NC2CCCCC2)c(C)n1-c1ccc(F)cc1 | ? | 2.5µM* | 2.8µM* | 5.8µM* | 6µM* | -6%
